Targets with a hit are over-represented here; the source holds about 8,800 in all. About 0.5% of all pairs of compound and target were hits.
These targets were tested with Cn1cc(-c2ccc3c(c2)CCN3C(=O)Cc2cccc(C(F)(F)F)c2)c2c(N)ncnc21 (assay: log2 fold change, soluble protein after heating vs DMSO (PISA); higher = thermal stabilisation; K562 lysate, 10 uM; active = over 0.2 and 3.5 SD of the protein, either way, in both replicates (recomputed)).
Method in brief: (§1)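 K562 pellets were dounce-homogenised in PBS pH 7.4 with 1 mM MgCl2, and the crude extract at 1 mg/mL protein was treated with 10 μM compound for 30 min. Aliquots were heated for 3 min across 48°C-58°C, pooled, and brought to 0.5% NP-40 at 4°C; soluble protein was the supernatant after 21,000xg for 90 min. Soluble protein was quantified by TMTpro 16plex LC-MS/MS with channel sums equalised, and reported as log2 fold change in thermal stability against DMSO controls, with values from duplicates.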

UniProt P50570, sequence (P50570 whole entry, looked up): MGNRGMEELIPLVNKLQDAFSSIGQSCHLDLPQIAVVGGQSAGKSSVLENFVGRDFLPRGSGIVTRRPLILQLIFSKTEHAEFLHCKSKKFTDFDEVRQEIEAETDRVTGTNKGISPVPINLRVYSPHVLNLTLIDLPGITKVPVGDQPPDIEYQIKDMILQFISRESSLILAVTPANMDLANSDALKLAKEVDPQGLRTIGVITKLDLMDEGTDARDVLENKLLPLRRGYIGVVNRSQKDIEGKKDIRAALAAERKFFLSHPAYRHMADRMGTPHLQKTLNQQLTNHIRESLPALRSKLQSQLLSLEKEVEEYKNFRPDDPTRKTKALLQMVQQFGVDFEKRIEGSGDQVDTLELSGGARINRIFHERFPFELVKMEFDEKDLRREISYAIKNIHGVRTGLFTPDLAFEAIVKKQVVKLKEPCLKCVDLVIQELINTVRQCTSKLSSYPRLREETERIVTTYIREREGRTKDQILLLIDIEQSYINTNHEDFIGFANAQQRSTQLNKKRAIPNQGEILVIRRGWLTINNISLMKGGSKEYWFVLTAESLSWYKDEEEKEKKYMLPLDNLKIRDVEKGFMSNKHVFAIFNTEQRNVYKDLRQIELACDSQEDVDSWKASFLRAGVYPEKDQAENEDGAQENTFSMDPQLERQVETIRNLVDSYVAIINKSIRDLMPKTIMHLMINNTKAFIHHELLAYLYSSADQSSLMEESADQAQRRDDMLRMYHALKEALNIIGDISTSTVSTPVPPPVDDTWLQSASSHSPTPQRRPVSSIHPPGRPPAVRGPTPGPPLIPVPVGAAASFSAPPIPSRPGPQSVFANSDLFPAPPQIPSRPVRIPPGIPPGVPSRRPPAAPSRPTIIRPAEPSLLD
UniProt O75122, sequence (O75122 whole entry, looked up): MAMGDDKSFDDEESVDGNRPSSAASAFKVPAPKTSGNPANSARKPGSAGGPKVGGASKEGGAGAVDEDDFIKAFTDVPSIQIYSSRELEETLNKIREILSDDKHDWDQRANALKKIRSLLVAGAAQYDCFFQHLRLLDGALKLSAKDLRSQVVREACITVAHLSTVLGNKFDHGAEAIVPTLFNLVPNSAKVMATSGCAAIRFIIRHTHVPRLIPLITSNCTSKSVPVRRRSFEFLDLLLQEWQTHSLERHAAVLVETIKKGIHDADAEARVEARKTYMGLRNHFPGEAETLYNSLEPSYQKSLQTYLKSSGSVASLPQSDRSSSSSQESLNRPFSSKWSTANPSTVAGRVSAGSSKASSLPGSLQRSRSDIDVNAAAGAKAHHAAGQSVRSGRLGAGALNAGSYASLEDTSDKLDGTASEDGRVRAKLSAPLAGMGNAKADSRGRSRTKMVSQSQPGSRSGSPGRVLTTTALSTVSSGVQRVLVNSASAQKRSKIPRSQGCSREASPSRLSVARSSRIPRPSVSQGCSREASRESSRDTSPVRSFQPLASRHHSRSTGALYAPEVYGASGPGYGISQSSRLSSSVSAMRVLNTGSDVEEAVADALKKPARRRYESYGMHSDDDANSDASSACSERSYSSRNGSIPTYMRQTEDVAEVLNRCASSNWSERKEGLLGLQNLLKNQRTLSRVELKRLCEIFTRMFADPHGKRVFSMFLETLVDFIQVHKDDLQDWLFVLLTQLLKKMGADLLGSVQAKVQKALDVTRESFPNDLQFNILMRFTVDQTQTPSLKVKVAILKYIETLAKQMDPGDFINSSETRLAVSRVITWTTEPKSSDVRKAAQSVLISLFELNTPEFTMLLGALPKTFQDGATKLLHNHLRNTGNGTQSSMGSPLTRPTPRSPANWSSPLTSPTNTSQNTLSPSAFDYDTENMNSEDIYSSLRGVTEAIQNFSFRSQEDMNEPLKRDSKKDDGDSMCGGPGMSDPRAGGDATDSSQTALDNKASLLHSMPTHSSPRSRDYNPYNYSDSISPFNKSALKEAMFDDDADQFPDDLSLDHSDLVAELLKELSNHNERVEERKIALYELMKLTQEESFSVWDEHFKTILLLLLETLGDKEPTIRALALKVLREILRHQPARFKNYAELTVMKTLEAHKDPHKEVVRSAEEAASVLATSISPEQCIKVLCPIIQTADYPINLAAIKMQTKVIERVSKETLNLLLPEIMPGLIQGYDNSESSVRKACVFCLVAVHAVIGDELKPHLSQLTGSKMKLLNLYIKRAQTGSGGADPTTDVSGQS
UniProt Q9P0U4, sequence (Q9P0U4 whole entry, looked up): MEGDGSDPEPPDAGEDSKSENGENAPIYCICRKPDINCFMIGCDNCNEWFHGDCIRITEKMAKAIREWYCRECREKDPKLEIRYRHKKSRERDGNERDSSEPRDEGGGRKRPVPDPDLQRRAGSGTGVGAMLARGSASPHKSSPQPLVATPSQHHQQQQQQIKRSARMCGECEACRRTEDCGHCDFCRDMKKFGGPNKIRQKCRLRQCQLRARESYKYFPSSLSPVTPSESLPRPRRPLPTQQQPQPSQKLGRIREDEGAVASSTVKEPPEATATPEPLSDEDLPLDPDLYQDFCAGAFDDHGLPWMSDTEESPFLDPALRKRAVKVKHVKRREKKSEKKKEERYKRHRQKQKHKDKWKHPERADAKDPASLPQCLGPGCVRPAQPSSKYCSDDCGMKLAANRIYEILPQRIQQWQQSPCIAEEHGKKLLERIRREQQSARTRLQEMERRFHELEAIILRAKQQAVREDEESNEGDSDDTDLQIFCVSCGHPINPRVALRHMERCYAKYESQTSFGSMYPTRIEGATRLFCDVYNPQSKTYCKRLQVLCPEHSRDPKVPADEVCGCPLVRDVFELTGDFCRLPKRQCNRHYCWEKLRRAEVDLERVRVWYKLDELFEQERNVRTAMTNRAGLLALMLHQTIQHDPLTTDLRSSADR
UniProt P33240, sequence (P33240 whole entry, looked up): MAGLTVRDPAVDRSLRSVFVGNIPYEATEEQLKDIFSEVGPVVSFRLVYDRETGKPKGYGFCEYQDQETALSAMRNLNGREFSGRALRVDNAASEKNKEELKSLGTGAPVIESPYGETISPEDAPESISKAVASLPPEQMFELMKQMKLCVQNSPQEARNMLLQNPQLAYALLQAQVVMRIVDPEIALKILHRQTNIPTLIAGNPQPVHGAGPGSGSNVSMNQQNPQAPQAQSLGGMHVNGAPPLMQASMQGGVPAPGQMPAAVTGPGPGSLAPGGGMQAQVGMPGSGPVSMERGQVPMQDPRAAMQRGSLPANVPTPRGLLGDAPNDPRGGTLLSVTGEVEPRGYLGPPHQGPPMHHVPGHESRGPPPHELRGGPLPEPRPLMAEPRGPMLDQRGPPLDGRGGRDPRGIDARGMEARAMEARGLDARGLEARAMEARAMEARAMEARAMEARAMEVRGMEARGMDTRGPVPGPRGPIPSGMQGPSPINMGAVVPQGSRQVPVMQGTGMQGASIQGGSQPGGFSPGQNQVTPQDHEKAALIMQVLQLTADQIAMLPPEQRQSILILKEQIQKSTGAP
UniProt Q96KA5, sequence (Q96KA5 whole entry, looked up): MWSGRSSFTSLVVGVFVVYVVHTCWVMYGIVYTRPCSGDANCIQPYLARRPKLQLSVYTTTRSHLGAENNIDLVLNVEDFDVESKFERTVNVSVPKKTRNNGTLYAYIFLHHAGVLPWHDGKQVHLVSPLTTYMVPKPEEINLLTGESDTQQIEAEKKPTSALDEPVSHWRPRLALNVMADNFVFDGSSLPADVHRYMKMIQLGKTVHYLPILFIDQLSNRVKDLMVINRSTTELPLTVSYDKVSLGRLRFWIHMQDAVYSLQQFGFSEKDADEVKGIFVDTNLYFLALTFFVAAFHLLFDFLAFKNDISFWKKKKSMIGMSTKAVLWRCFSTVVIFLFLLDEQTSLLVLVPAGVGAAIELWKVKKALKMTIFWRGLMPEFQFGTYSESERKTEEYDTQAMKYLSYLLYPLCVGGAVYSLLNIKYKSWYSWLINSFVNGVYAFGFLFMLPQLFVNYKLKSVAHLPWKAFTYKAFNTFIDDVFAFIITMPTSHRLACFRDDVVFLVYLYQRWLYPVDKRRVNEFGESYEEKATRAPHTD
UniProt Q9H2P9, sequence (Q9H2P9 whole entry, looked up): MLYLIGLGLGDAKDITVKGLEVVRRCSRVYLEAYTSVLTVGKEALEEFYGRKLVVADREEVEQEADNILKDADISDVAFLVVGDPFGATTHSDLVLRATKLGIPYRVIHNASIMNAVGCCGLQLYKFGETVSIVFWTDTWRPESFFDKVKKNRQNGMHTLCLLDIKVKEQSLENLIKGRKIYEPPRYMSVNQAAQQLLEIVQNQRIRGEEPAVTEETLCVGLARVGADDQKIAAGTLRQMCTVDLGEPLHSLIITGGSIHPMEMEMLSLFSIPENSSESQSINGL
UniProt Q9Y2V7, sequence (Q9Y2V7 whole entry, looked up): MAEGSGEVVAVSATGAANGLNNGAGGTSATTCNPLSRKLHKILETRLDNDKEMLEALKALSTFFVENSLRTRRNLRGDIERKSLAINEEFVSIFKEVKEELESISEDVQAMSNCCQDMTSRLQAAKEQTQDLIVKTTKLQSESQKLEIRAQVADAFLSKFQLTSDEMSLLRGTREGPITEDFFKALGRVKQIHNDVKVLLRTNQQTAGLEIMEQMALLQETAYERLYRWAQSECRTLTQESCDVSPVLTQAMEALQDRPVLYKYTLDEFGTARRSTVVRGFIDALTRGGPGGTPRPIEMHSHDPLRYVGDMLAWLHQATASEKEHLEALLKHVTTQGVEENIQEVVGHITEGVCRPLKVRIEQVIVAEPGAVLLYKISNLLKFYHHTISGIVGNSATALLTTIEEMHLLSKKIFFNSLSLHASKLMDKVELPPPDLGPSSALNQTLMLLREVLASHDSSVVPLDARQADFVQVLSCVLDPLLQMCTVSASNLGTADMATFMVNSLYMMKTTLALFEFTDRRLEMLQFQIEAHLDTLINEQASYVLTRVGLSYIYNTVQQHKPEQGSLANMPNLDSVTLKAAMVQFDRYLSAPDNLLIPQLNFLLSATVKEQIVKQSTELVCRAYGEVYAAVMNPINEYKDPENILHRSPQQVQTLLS
UniProt P29373, sequence (P29373 whole entry, looked up): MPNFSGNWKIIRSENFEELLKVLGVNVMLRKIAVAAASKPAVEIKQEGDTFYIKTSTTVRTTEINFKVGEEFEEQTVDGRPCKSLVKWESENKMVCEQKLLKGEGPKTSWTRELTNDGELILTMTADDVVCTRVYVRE

log2 fold change, inactive:
COTL1 (UniProt Q14019) 0.023
DHCR7 (UniProt Q9UBM7) 0.013
DIAPH3 (UniProt Q9NSV4) 0.029
DMAC2L (UniProt Q99766) -0.009
COQ8A (UniProt Q8NI60) -0.05
CLIP1 isoform 1 (UniProt P30622) 0.001
CORO7 isoform 3 (UniProt P57737) 0.019
CLASP2 isoform 3 (UniProt O75122) 0.021
COG5 isoform 2 (UniProt Q9UP83) 0.037
DOCK7 (UniProt Q96N67) 0.029
CLUH (UniProt O75153) 0.002
CRABP2 (UniProt P29373) 0.006
CUEDC2 (UniProt Q9H467) 0.009
CNOT6L (UniProt Q96LI5) 0.01
COG4 (UniProt Q9H9E3) 0.048
CLPTM1L (UniProt Q96KA5) -0.016
DPH5 isoform 5 (UniProt Q9H2P9) 0.062
CXXC1 isoform 2 (UniProt Q9P0U4) -0.191
COG6 (UniProt Q9Y2V7) -0.005
DENND4A isoform 2 (UniProt Q7Z401) 0.008
CMBL (UniProt Q96DG6) -0.025
DNM2 isoform 4 (UniProt P50570) 0.162
DMXL1 (UniProt Q9Y485) 0.025
DNM2 (UniProt P50570) 0.028
COG3 (UniProt Q96JB2) 0.023
DPM1 (UniProt O60762) 0.044
CSPP1 (UniProt Q1MSJ5) -0.062
CNIH4 (UniProt Q9P003) 0.063
CSTF2 (UniProt P33240) -0.029
CXorf38 (UniProt Q8TB03) -0.034
DHRS11 (UniProt Q6UWP2) 0.03
CHEK1 (UniProt O14757) -0.007
COG2 (UniProt Q14746) -0.002
CLIC2 (UniProt O15247) -0.022

What follows are targets tested with Cn1cc(CNCC2CCN(c3ncc(C(=O)NO)cn3)CC2)c2ccccc21 [quisinostat] in the same assay as above.
Method in brief: as §1

log2 fold change, inactive:
COTL1 (UniProt Q14019) 0.017
DHCR7 (UniProt Q9UBM7) 0.234
DIAPH3 (UniProt Q9NSV4) -0.093
DMAC2L (UniProt Q99766) 0.012
COQ8A (UniProt Q8NI60) 0.082
CLIP1 isoform 1 (UniProt P30622) 0.008
CORO7 isoform 3 (UniProt P57737) -0.026
CLASP2 isoform 3 (UniProt O75122) -0.042
COG5 isoform 2 (UniProt Q9UP83) -0.031
DOCK7 (UniProt Q96N67) -0.039
CLUH (UniProt O75153) -0.043
CRABP2 (UniProt P29373) -0.004
CUEDC2 (UniProt Q9H467) -0.046
CNOT6L (UniProt Q96LI5) -0.054
COG4 (UniProt Q9H9E3) -0.047
CLPTM1L (UniProt Q96KA5) 0.011
DPH5 isoform 5 (UniProt Q9H2P9) 0.003
CXXC1 isoform 2 (UniProt Q9P0U4) -0.159
COG6 (UniProt Q9Y2V7) -0.068
DENND4A isoform 2 (UniProt Q7Z401) -0.083
CMBL (UniProt Q96DG6) -0.047
DNM2 isoform 4 (UniProt P50570) 0.025
DMXL1 (UniProt Q9Y485) -0.009
DNM2 (UniProt P50570) 0.016
COG3 (UniProt Q96JB2) -0.097
DPM1 (UniProt O60762) 0.057
CSPP1 (UniProt Q1MSJ5) 0.026
CNIH4 (UniProt Q9P003) -0.068
CSTF2 (UniProt P33240) 0.033
CXorf38 (UniProt Q8TB03) 0.004
DHRS11 (UniProt Q6UWP2) 0.024
CHEK1 (UniProt O14757) -0.032
COG2 (UniProt Q14746) -0.029
CLIC2 (UniProt O15247) -0.019

Source: the supplement of paper PMC10849652
